{"source": "PubChem BioAssay AID435017", "about": "(Vanderbilt High Throughput Screening Facility, 2010)", "note": "Entries with a potency or affinity are not part of this list. Unmarked numbers belong to inactive results.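 How the source made its calls: active means compounds with a dose-dependent response across tested concentrations; inactive means the rest.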"}
{"target": "ATP-sensitive inward rectifier potassium channel 1 (Homo sapiens) (UniProt P48048)", "sequence (P48048 whole entry, looked up)": "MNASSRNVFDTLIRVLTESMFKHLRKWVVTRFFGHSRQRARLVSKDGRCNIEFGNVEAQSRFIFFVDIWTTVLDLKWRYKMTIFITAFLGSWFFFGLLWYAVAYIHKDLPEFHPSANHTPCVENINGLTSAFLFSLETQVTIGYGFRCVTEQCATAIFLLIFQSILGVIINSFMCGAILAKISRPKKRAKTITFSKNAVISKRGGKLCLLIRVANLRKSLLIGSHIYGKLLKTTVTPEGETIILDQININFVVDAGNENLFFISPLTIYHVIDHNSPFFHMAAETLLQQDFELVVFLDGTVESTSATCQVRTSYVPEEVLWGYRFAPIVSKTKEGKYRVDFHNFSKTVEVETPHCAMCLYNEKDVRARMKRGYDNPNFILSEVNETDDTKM", "experiment": "ROMK inhibition by analog compounds, SAR follow-up, cell-based, thallium flux, analog library (AID 435017)", "details": "Tet-inducible ROMK, thallium flux fluorescence; series mostly up to 10 µM; normalised thallium flux, lower = inhibition: at the top concentration"}
{"smiles": "O=[N+]([O-])c1ccc(CN2CCOCCOCCN(Cc3ccc([N+](=O)[O-])cc3Cl)CCOCC2)c(Cl)c1", "normalised thallium flux, lower = inhibition": "52% [at 100 µM]"}
{"smiles": "Fc1ccc(CN2CCOCCOCCN(Cc3ccc(F)c(F)c3)CCOCC2)cc1F", "normalised thallium flux, lower = inhibition": "20% [at 100 µM]"}
{"smiles": "O=C(c1ccc([N+](=O)[O-])cc1)N1CCOCCOCCN(C(=O)c2ccc([N+](=O)[O-])cc2)CCOCC1", "normalised thallium flux, lower = inhibition": "80.9%"}
{"smiles": "CS(=O)(=O)c1ccc(CN2CCOCCOCCN(Cc3ccc(S(C)(=O)=O)cc3)CCOCC2)cc1", "normalised thallium flux, lower = inhibition": "68% [at 100 µM]"}
{"smiles": "CN(C)S(=O)(=O)c1ccc2nc(COCc3nc4ccc(S(=O)(=O)N(C)C)cc4[nH]3)[nH]c2c1", "normalised thallium flux, lower = inhibition": "89%"}
{"smiles": "O=[N+]([O-])c1ccc(S(=O)(=O)N2CCOCCOCCN(S(=O)(=O)c3ccc([N+](=O)[O-])cc3)CCOCC2)cc1", "normalised thallium flux, lower = inhibition": "87.3%"}
{"smiles": "O=C(Nc1ccc([N+](=O)[O-])cc1)N1CCOCCOCCN(C(=O)Nc2ccc([N+](=O)[O-])cc2)CCOCC1", "normalised thallium flux, lower = inhibition": "80.7%"}
{"smiles": "O=[N+]([O-])c1cccc(CN2CCOCCOCCN(Cc3cccc([N+](=O)[O-])c3)CCOCC2)c1", "normalised thallium flux, lower = inhibition": "11% [at 100 µM]"}
{"smiles": "O=[N+]([O-])c1ccc2nc(COCc3nc4ccccc4[nH]3)[nH]c2c1", "normalised thallium flux, lower = inhibition": "89% [at 3.33 µM]"}
{"smiles": "COCCN(CCOC)Cc1ccc([N+](=O)[O-])cc1", "normalised thallium flux, lower = inhibition": "71% [at 100 µM]"}
{"smiles": "Fc1ccc2nc(COCc3nc4ccc(F)cc4[nH]3)[nH]c2c1", "normalised thallium flux, lower = inhibition": "84%"}
{"smiles": "c1ccc2[nH]c(COCc3nc4ccccc4[nH]3)nc2c1", "normalised thallium flux, lower = inhibition": "89%"}
{"smiles": "O=S(=O)(c1ccc(CN2CCOCCOCCN(Cc3ccc(S(=O)(=O)C(F)(F)F)cc3)CCOCC2)cc1)C(F)(F)F", "normalised thallium flux, lower = inhibition": "65% [at 100 µM]"}
{"smiles": "O=[N+]([O-])c1ccc(CN2CCOCCOCCN(Cc3ccc([N+](=O)[O-])cc3[N+](=O)[O-])CCOCC2)c([N+](=O)[O-])c1", "normalised thallium flux, lower = inhibition": "78.6%"}
